# In article PMC5540273 (PLoS ONE, 2017):
# System: TGFBR1
# Details: concentration: 1 μM, replicates: in singlicate; n = 1
# 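Note: KINOMEscan kinase panel screen.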
row,Compound,%Inh [%]
1,O=C(Nc1n[nH]c2cc(-c3ccsc3)ccc12)C1CC1 [SB-732932],0
2,CC[C@@H]1CO[C@H](C(=O)Nc2ccccc2)CN1c1cc(-c2ccc3c(N)n[nH]c3c2)nc(NC)n1 [GSK2376236],9
3,CNc1cc(-c2ccc3c(N)n[nH]c3c2)nc(N)n1 [GSK2224810],36
4,COC(=O)C(NC(=O)NC1CCN(c2ccnc(Nc3ccc(F)cc3)n2)C1)c1ccccc1 (stereo not drawn) [GSK1379712],26
5,Cc1ccccc1Cn1ccn2c(=O)cc(N3CCOCC3)nc12 [GSK2269905],0
6,Fc1ccc(-c2nn3cccc(F)c3c2-c2ccncc2)cc1 [GW475620],17
7,COc1ccc(Nc2nccc(-c3ccc(NC(=O)c4cc5cc(F)ccc5[nH]4)cc3)n2)cc1 [GSK1229496],9
8,COc1ccc(Nc2nccc(N3CCC(NC(=O)c4cc5ccccc5s4)C3)n2)cc1 (stereo not drawn) [GSK1379738],17
9,COc1ccc(-c2coc3ccc(-c4nnc(C)o4)cc23)cc1,3
10,CNCc1ccc2nc(NC(=O)c3ccc(C(C)(C)C)cc3)cn2c1,3
11,CS(=O)(=O)CCNCc1nc(-c2ccc3ncnc(Nc4ccc(OCc5ccccc5)c(Cl)c4)c3c2)cs1.Cl [GW582764],58
12,Cl.Cl.Cl.N#Cc1ccc(CCNc2nccc(-c3cccc(CN4CCNCC4)c3)n2)cc1 [GSK2137462],0
13,Cc1c(Cn2c3ccccc3n3c(=O)cc(N4CCOCC4)nc23)cccc1C(F)(F)F [GSK2306394],0
14,CC(C)c1ccc(O)cc1Nc1ccnc2ccc(C(F)(F)F)cc12 [GW482059],0
15,O=C(Nc1n[nH]c2nc(-c3cccs3)c(Br)cc12)C1CC1 [SB-735297],0
16,Cc1cnc(N)c(/C=C/c2cncc(C(=O)NCCc3ccc(Cl)cc3Cl)c2)c1.Cl [GSK190937],0
17,c1ccc(-c2ccnc3[nH]ccc23)cc1 [SB-693578],0
18,O=C(Nc1n[nH]c2nc(-c3ccco3)c(Br)cc12)C1CCN(Cc2ccccc2)C1.O=C(O)[C@H](O)[C@@H](O)C(=O)O (stereo not drawn) [SB-742034],0

row,Compound,%Inh [%]
1,CCCCc1nn2ncccc2c1-c1ccnc(NC2CC2)n1 [GW684374],29
2,CC(=O)c1cccc(NC(=O)NC2CCN(c3ccnc(Nc4ccc(F)cc4)n3)C2)c1 (stereo not drawn) [GSK1379710],38
3,COc1ccc(Nc2nccc(N3CCC(NC(=O)C(C)c4ccc(Cl)cc4)C3)n2)cc1 (stereo not drawn) [GSK1379735],23
4,CS(=O)(=O)CCNCc1nc(-c2ccc3ncnc(Nc4ccc5c(cnn5Cc5ccccc5)c4)c3c2)cs1.Cl.Cl [GW569716],27
5,Cc1ccc(-c2nc(Nc3ccncc3)c3ccccc3n2)s1 [GSK189015],6
6,Cc1cccc2c(-c3ccncn3)c(-c3ccc(F)cc3)nn12 [GW515532],0
7,Cc1ccc(NC(=O)Nc2ccc(Cl)c(C(F)(F)F)c2)cc1-c1ccc(C(=O)Nc2ccncc2)cc1 [GSK1398470],0
8,COc1ccc(Nc2nccc(NCCNC(=O)Nc3cc(C)ccc3C)n2)cc1 [GSK1379899],0
9,COc1cccc(NC(=O)Nc2ccc(C)c(-c3ccc(C(=O)Nc4ccncc4)cc3)c2)c1 [GSK1398474],0
10,COc1cccc(CNC(=O)NC2CCN(c3ccnc(Nc4ccc(F)cc4)n3)C2)c1 (stereo not drawn) [GSK1379723],21
11,CC(=O)c1c(C)c2cnc(Nc3ccn(C)n3)nc2n(C2CCCC2)c1=O,0
12,O=C1NC(=O)C(c2ccc(Cl)cc2)=C1Nc1ccc(O)cc1 [SB-340867],1
13,COc1ccc(CSc2nnc(-c3ccc4c(c3)CCO4)o2)cc1,0
14,COc1nccc(-c2c(-c3ccc(F)cc3)ncn2CCCN2CCOCC2)n1 [SB-282852],20
15,COC(=O)C(Cc1ccccc1)NC(=O)NC1CCN(c2ccnc(Nc3ccc(F)cc3)n2)C1 (stereo not drawn) [GSK1379714],20
16,COc1cccc(C2=C(Nc3cc(Cl)c(O)c(Cl)c3)C(=O)NC2=O)c1 [SB-390767],0
17,Cc1ccc(NC(=O)Nc2ccc(Cl)cc2)cc1-c1ccc(C(=O)Nc2ccncc2)cc1 [GSK1398472],3
18,CCn1c(-c2ccccc2)nc2cnccc21 [SB-733416],0
